Reference: the OligoGym collection

Target: RBMY1E
Test: pooled miR-30 sensor sort-seq; sequence = guide strand
Settings: shRNA

Sequence	sensor-assay potency score (higher = more potent)
TAACTTGAGCTACCACATGCTT	-1.09
TTGAGCTACCACATGCTTCACG	-0.607
TTCCACCATAGGACATCCGAGG	-1.61

Target: RBP1
Test: as above
Settings: shRNA

Sequence	sensor-assay potency score (higher = more potent)
AAGTCCATGATGTAGTTCCTAA	-0.968
TTGACCAACATCTTCCAGTACC	-0.856
TCGTTGACCAACATCTTCCAGT	-0.239
TTCCTAAAAGTGCTCAGCGTGC	-1.04
ACTGTTGTCATGCACTTGCGGT	-1.01
TTGCTTGCAGACCACACCTTCC	-0.849
ATTCTCGTTGACCAACATCTTC	-0.954
TACTCCTCGAAATTCTCGTTGA	-0.0394
TTCCACTCTCATCTCTAGGTGC	-0.438
TTGTCATGCACTTGCGGTCATC	-1.49
TTCTCGTTGACCAACATCTTCC	-0.467
TTCTGCACACACTGGAGCTTGT	-0.8
